Reference: article PMC4336329 (PLoS ONE, 2015)
Among all 310,000 compounds or so, about 14,000 (4.5%) showed an effect of 50% or more. Effects have a minus sign here. Many of the other results were omitted from the sample, so strong results are more common in it than they were.

Target: human ether-à-go-go-related gene (hERG) potassium channel (human, UniProt Q12809)
Test: primary screen, population patch clamp on CHO cells stably expressing hERG; higher = less effect of the substance
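Also: peak tail current of the secondary pulse compared with the same well before compound.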

Chain of human ether-à-go-go-related gene (hERG) potassium channel (Q12809 whole entry, looked up): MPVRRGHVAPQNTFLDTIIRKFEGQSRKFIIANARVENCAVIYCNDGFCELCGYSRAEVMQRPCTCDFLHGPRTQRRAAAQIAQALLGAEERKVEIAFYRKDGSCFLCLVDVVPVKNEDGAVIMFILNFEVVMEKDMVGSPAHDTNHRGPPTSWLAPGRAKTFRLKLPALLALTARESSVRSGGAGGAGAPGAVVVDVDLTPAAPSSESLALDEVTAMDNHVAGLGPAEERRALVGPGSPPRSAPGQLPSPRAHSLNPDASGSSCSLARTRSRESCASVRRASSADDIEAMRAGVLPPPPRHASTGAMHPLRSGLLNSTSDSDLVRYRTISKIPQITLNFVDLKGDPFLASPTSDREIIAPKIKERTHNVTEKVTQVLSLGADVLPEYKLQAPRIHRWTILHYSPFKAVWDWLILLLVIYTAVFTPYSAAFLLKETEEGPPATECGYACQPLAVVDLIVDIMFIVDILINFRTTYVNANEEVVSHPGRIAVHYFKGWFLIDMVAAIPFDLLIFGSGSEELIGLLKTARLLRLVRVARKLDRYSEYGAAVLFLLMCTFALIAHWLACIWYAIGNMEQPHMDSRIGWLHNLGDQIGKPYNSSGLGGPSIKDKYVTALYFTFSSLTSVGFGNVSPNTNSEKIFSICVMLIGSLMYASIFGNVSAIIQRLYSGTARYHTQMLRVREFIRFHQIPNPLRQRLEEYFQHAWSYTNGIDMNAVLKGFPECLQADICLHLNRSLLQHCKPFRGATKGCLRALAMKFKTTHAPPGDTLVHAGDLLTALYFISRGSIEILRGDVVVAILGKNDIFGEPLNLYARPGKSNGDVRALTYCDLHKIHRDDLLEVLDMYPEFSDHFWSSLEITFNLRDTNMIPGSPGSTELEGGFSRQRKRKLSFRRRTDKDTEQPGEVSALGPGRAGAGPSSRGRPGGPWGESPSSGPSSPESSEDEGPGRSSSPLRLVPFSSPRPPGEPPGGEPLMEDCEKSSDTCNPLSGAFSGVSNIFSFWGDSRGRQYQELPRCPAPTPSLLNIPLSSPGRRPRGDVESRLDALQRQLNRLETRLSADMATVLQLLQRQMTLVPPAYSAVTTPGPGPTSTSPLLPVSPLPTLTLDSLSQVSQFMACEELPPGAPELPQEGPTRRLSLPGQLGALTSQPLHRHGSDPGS

SMILES	hERG current change (%, negative = inhibition) at 10uM
COC(=O)c1ccc(OCCN2CCCCCC2)cc1.O=C(O)C(=O)O	-1.51%
Cl.O=C(c1cccs1)c1coc2ccc(O)c(CN(CCO)CCO)c12	-41%
CC(C)C(=O)Nc1ccc2c(c1)C(=O)NC2=O	14.3%
CCN(CC)C(=O)c1c(NC(=O)c2ccccc2)sc(C)c1C	-6.01%
Cc1c(C(N)=O)sc2nc(-c3ccccc3)cn12	1.01%
C=CCOc1ccccc1CN1CCC(CO)(CCOc2ccccc2)CC1	-81.9%
CN(Cc1ccccc1)CC(O)COc1ccc(CNCc2cccnc2)cc1 (stereo not drawn)	1.13%
O=C1NC(=O)C(=Cc2ccc(N3CCN(C(=O)c4ccccc4)CC3)c([N+](=O)[O-])c2)C(=O)N1	-67.1%
COCCN(CCOC)S(=O)(=O)c1ccc(C(=O)Nc2ccncc2)cc1	-11.6%
CCOc1ccc(S(=O)(=O)N2CCN(C(=O)c3ccc(-n4cncn4)c([N+](=O)[O-])c3)CC2)cc1	-71.5%
CC(C)CNC(=S)N1CCC(NC(=O)c2ccco2)CC1	-65.7%
Cn1c(CC(=O)Nc2ccccc2)nnc1SCCOc1ccccc1	2.08%
Cc1ccc(S(=O)(=O)N2CCCC(CCC(=O)NCc3ccccc3F)C2)s1 (stereo not drawn)	-50.7%
Cc1ccc(S(=O)(=O)NCCC(=O)N2CCN(S(=O)(=O)c3ccccc3)CC2)cc1C	-16.6%
Cc1cc(C)n2nc(SCC(=O)c3cc(C)n(-c4cc(C)on4)c3C)nc2n1	-67.5%
CCOc1ccc(CN2CCN(Cc3cccn3-c3cccnc3)CC2CCO)cc1 (stereo not drawn)	-84.1%
Cc1nc(Br)c(Br)c(C)c1Br	14.4%
CN1CCC(OC(=O)c2ccc(Br)cc2)CC1.Cl	-41.9%
COc1ccc(Cn2nnc3c(=O)[nH]c(C4CCCN(C(=O)c5ccccc5)C4)nc32)cc1 (stereo not drawn)	-22.5%
O=C1/C(=C/c2ccccc2F)SC(=S)N1CC(=O)N1CCCCC1c1cccnc1 (stereo not drawn)	1.73%
Cc1c(NC(=O)COC(=O)c2cc3c4ccccc4n(C)c3s2)c(=O)n(-c2ccccc2)n1C	-11.8%
COc1cccc(NC(=O)NC2CCN(CC(=O)Nc3ccccc3[N+](=O)[O-])CC2)c1	-39.4%
CSc1nc(O)c(C(c2ccc(OC(C)C)cc2)c2c(O)nc(SC)[nH]c2=O)c(=O)[nH]1	16.9%

SMILES	hERG current change (%, negative = inhibition) at 10uM
O=C(NCc1ccccc1)C(c1ccc(F)cc1)N(Cc1ccco1)C(=O)c1ccccn1 (stereo not drawn)	-24.4%
Cc1nn(C)c2ncc(C(N)=O)c(Oc3ccc(Cl)cc3)c12	7.24%
O=C(CSc1nnc(Cc2cccs2)n1Cc1ccco1)Nc1cccc(Cl)c1	-13.9%
Cc1cc(NC(=O)COC(=O)[C@@H](NS(=O)(=O)c2ccccc2)C(C)C)no1	-7.67%
CCOC(=O)c1c(NC(=O)CCCN2CCOCC2)sc2c1CC(C)(C)OC2	-9.14%
Cc1cccc(C)c1NC(=O)CN(c1ccccn1)S(=O)(=O)c1ccc(F)cc1	19.1%
CCCc1nc2ccc(NC(=O)c3cccs3)cc2c(=O)n1Cc1ccccc1Cl	1.8%
CN1CCN(C(=O)Nc2ccc3c(c2)N(C)C(=O)c2ccccc2S3)CC1	8.57%
CC(C)Oc1ccc(S(=O)(=O)N2CCCCC2)cc1NC(=O)CN1C(=O)NC2(CCCC2)C1=O	-2.87%
COc1ccccc1NS(=O)(=O)c1ccc2oc(=S)[nH]c2c1	2.14%
CCCCc1cc(=O)oc2cc(C)cc(OCC(=O)NCC3CCC(C(=O)O)CC3)c12 (stereo not drawn)	-1.21%
O=C(CSc1nnnn1-c1cccc2ccccc12)Nc1ccc(N2CCOCC2)c(Cl)c1	2.68%
Cc1ccccc1CNC(=O)Cn1cnc(S(=O)(=O)N2CCCC2)c1	6.06%
CCCSc1nnc2nc3c(nn12)c1ccccc1n3C	-49.7%
CCOc1ccccc1NC(=O)Nc1ccsc1C(=O)OC	-62%
CCC(C(=O)Nc1ccc(C(C)C)cc1)c1ccccc1 (stereo not drawn)	11.8%
COc1cccc(NC(=O)c2ccc[n+](C)c2)c1.[I-]	18.2%
CCNc1ccc(S(=O)(=O)N(C)C)cc1NCC(=O)Nc1ccc(F)c(Cl)c1	-4.33%
O=C(CC1C(=O)NCCN1CC(c1ccccc1)c1ccccc1)NCC1CCOCC1 (stereo not drawn)	6.24%
CCOCCCNc1nc(-c2ccccc2)nc2ccccc12.Cl	-27.5%
CCc1ccc(NC(=O)Nn2cnnc2)cc1	23.7%
O=C(NC12CC3CC(CC(C3)C1)C2)c1cccc(OC(F)F)c1	-55.2%
